PubChem BioAssay AID686979 (National Center for Advancing Translational Sciences (NCATS), 2013)
Where “and” joins values, the source holds several entries; their conditions need not be identical. Equal entries are not always repeated. In all, about 420,000 compounds went through this assay and about 50,000 (12%) were called active. Roughly 26% stayed inconclusive and do not appear here. Calls follow the shape of the dose curve; as a rule, active = well fitted inhibition curve with a large enough effect; inconclusive = small, poorly fitted or top-dose-only effect; inactive = flat fitted curve, though single readings scatter. What follows is part of a selection rich in actives, with near analogues and random picks from the rest. Where a call stands in place of a potency, no number is given.

Test: qHTS for Inhibitors of human tyrosyl-DNA phosphodiesterase 1 (TDP1): qHTS in cells in presence of CPT; also: nearly all actives have a fitted effect of over 55% in size
Conditions: chicken DT40 Tdp1-/-;hTDP1 cells + 20 nM CPT, ATP luminescence, 48 h; series mostly up to 46.2 µM
In short: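 Chicken DT40 Tdp1-/- cells stably complemented with human TDP1 were seeded at 400 cells/well in medium containing 20 nM camptothecin, exposed to pin-transferred compounds, and grown at 37 °C for at least 48 hr. Viability was read as ATP luminescence.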
Potency is read from the fitted curve at half-maximal effect.

Structure (SMILES) | Potency
CC(C)=CCN1CCC2(CCc3ccccc32)CC1 | 11.6 µM (active)
CC(=O)N1C(=O)/C(=C2\SC(=S)N(NC(=O)c3ccc(O)cc3)C2=O)c2ccccc21 | inactive
COc1cccc(N2CC(C(=O)Nc3c(C)cccc3C)CC2=O)c1 (configuration not stated) | inactive
O=C(O)C1C2C=CC(O2)C1C(=O)Nc1ccccn1 (configuration not stated) | inactive
CCOC(=O)C=Cc1ccc(C(=O)OCC)[nH]1 | 13 µM (active)
C=CCn1c(SCC(=O)Nc2nc3ccccc3s2)nnc1-c1ccccc1O | inactive
COc1ccc(OCc2n[nH]c(=S)n2N)cc1 | 18.4 µM (active)
O=C(CNC(=O)c1ccccc1)Oc1ccc([N+](=O)[O-])cc1 | inactive
Cc1ccc(-c2nc3c(C)cc(Br)cn3c2Cc2ccccc2)cc1 | inactive
CCOC(=O)N1CCN(C(c2cccnc2)c2ccc3cccnc3c2O)CC1 (configuration not stated) | 3.66 µM (active)
Cc1ccccc1OCCC(=O)OCC(=O)NCCc1ccc(S(N)(=O)=O)cc1 | inactive
CC1Cn2c(nnc2-c2cccs2)S1 (configuration not stated) | inactive
CCC(=O)c1ccc(OCC(=O)Nc2ccc(N3CCCCC3)cc2)cc1 | inactive
CCOC(=O)CSc1nc2c(c(=O)n(Cc3ccccc3Cl)c(=O)n2C)n1C | inactive
COc1ccccc1NC(=S)N1CCN(c2ccc(F)cc2)CC1 | inactive
COc1ccc(C)c(Cn2c(-c3nonc3N)nc3ccccc32)c1 | 2.59 µM (active)
O=C(NCCS(=O)(=O)c1ccc(Br)cc1)c1ccccc1Cl | inactive
O=C(O)CC/C(=C\c1cc2c(cc1Br)OCO2)c1nc2ccccc2s1 | inactive
COc1ccc(C(CNC(=O)COc2ccccc2OC)N2CCCCC2)cc1 (configuration not stated) | inactive
COc1ccc(N2CC(C(=O)NCCN3C(=O)S/C(=C\c4cccnc4)C3=O)CC2=O)c(OC)c1 (configuration not stated) | inactive
Cc1ccc(NNC(=O)c2cccs2)cc1Cl | inactive
CCn1c(SCC(=O)NC2CC2)nnc1-c1ccncc1 | inactive
COc1cc(NC(=O)NCC2CCN(Cc3ccc(C)cc3)CC2)cc(OC)c1OC | inactive

Structure (SMILES) | Potency
O=C1c2ccccc2NC(c2ccccc2O)N1NS(=O)(=O)c1ccccc1 (configuration not stated) | inactive
CCN(Cc1ccccc1)C(=O)c1cn(-c2cccc(OC)c2)c(=O)c2ccccc12 | 18.4 µM (active)
O=C(CN1CCN(C(=O)c2cccc(F)c2)CC1)Nc1ccccc1F | inactive
COc1ccccc1N(C)S(=O)(=O)c1ccc(Cl)c(C(=O)N2CCC(C(N)=O)CC2)c1 | inactive
Nc1nonc1-n1nnc(C(=O)N/N=C\c2ccncc2)c1CN1CCCCC1 | inactive
CCOC(=O)c1sc(NC(=O)/C=C/c2ccc(C(C)C)cc2)c(C(=O)OCC)c1C | inactive
O=C(NNS(=O)(=O)Cc1ccccc1)c1ccc([N+](=O)[O-])cc1 | inactive
Cc1sc(NC(=O)c2ccc3ncsc3c2)c(C(N)=O)c1C | inactive
COc1ccccc1CNC(=O)CCCN1C(=O)NC2(CCCC2)C1=O | inactive
Cc1cccc(OCC(=O)NC2CC(C)(C)NC(C)(C)C2)c1 | inactive
COCCCNC(=O)c1c(NC(=O)c2cc(=O)c3cc(C)c(C)cc3o2)sc2c1CCCC2 | inactive
CN(C(=O)COC(=O)c1ccc(Br)o1)c1c(N)n(Cc2ccccc2)c(=O)[nH]c1=O | inactive
COc1ccc2nc(SCC(=O)Nc3c(C)cc(C)cc3C)[nH]c2c1 | inactive
O=C(Nc1cc(Cl)cc(Cl)c1)c1ccc2c(c1)N(Cc1cccc(Cl)c1)C(=O)c1ccccc1S2=O (configuration not stated) | 3.66 µM (active)
CCCc1c(C(=O)N/N=C(\C)CCc2ccc(OC)cc2)nnn1-c1nonc1N | inactive
Cc1ccc(NC(=O)CSc2nc3c([nH]c4ccccc43)c(=O)n2-c2ccccc2)cc1Cl | 11.6 µM (active)
Cc1occc1-c1nnc(SCC(=O)NC2CCCCC2)o1 | inactive
O=C(Oc1ccc(F)cc1)N1CCOCC1 | inactive
O=C(Nc1ccccc1)Nc1nc2ccccc2s1 | inactive
CCOc1ccc(Nc2nc(Cl)nc(N3CCN(c4ccc(OC)cc4)CC3)n2)cc1 | 18.4 µM (active)
CC(C)c1ccc(S(=O)(=O)N2CCN(C(=O)c3ccc(N4CCCC4)c([N+](=O)[O-])c3)CC2)cc1 | 16.4 µM (active)
CCOc1cc(/C=N/NC(=O)c2c(C)nc3ccc(Cl)cn23)ccc1O | 13 µM (active)
Cc1ccc(C)c(Oc2c(C(F)(F)F)oc3c(CN4CCN(C)CC4)c(O)ccc3c2=O)c1 | 23.1 µM (active)

Structure (SMILES) | Potency
Cc1cccc(-n2ncc(C(=O)N3CCc4ccccc4C3)c2C2CCN(C(=O)OC(C)(C)C)CC2)c1 | inactive
CSc1ccc(CNC(=O)c2ccc(NC(=O)C3=CSCCO3)cc2)cc1 | inactive
COc1ccc(CNC(=O)C(=O)N2CCC3(CC2)OCCN3S(=O)(=O)c2ccc(C)cc2)cc1 | inactive
COc1ccc(Nc2ncc(C(=O)N3CCN(c4ccccc4OC)CC3)c3ccccc23)cc1 | 29.1 µM (active) and 13 µM (active)
CC(=O)NC(CC(=O)Nc1nc(-c2ccccc2)c(C(C)=O)s1)c1ccccc1 (configuration not stated) | inactive
O=C(Oc1cccnc1)c1cc2ccccc2oc1=O | inactive
CCN(CC)CCNC(=O)c1ccc(NC(=O)c2cc(-c3ccncc3)nc3ccccc23)cc1 | 14.6 µM (active)
CCOC(=O)N1CCN(C(=O)CSc2nc(C)nc3c2c(=O)n(C)c(=O)n3C)CC1 | inactive
COc1cc2ccccc2cc1C(=O)Nc1ccccc1C | inactive
Cc1cc(OCc2cc(C(=O)NCc3cc(C(C)C)no3)no2)cc(C)c1Cl | inactive
Cc1cccc(N2CCN(C(=O)c3ccc(Nc4nc5ccccc5n5nnnc45)cc3)CC2)c1C | inactive
O=C(Cc1ccc([N+](=O)[O-])cc1)Nc1ccc(C(=O)N2CCOCC2)cc1 | inactive
CC(C)(C)n1cnnc1Sc1ccc([N+](=O)[O-])cn1 | inactive
O=C(NCc1cccnc1)C12CC3CC(CC(C3)C1)C2 | inactive
COc1ccc(/C(C)=N/N2CCOCC2)c(O)c1 | inactive
COc1cc(NS(=O)(=O)c2ccc(NC(=O)c3ccc(S(=O)(=O)N4CCCCC4)cc3)cc2)ncn1 | inactive
CCOC(=O)C1CCN(c2ccc(C(=O)O)cc2[N+](=O)[O-])CC1 | inactive
Cc1nnc(SCC(=O)NC(=O)NC2CCCC2)n1N | inactive
COc1ccccc1CNc1cc(-c2ccccc2CN(C)C)ncn1 | inactive
O=C(Nc1ccccc1C(=O)NCC1CCCO1)c1ccccc1F (configuration not stated) | inactive
Cn1c(=O)cc(OCC(=O)N2CCN(c3ccccc3F)CC2)c2ccccc21 | inactive
